Reference: PubChem BioAssay (NCATS)
Records with an inconclusive call do not appear. Activity calls are given as the source filed them. Unless noted, calls follow the shape of the full dose curve.

What was measured:
[1] = qHTS for Inhibitors of the Functional Ribonucleoprotein Complex (vRNP) of Lassa (LASV) Arenavirus: LASV Primary Screen - GLuc reporter signal (AID 1347082; calls by dose curve; tested in HEK293 reporter line; also: nearly all actives have a fitted effect of over 60% in size)
[2] = qHTS for Inhibitors of the Functional Ribonucleoprotein Complex (vRNP) of Lassa (LASV) Arenavirus: Viability assay - alamar blue signal for LASV Primary Screen (AID 1347083; calls by dose curve; tested in HEK293 reporter line; also: nearly all actives have a fitted effect of over 80% in size)
[3] = qHTS for Inhibitors of the Functional Ribonucleoprotein Complex (vRNP) of Lymphocytic Choriomeningitis Arenaviruses (LCMV): Viability assay - alamar blue signal for LCMV Primary Screen (AID 1347085; calls by dose curve; tested in HEK293 reporter line; also: nearly all actives have a fitted effect of over 80% in size)
[4] = target: Nucleoprotein (Lymphocytic choriomeningitis virus (strain Armstrong)) (UniProt P09992); test: qHTS for Inhibitors of the Functional Ribonucleoprotein Complex (vRNP) of Lymphocytic Choriomeningitis Arenaviruses (LCMV): LCMV Primary Screen - GLuc reporter signal (AID 1347086); also: nearly all actives have a fitted effect of over 70% in size

Measured: Potency
Also: series mostly up to about 57 µM.

Chain of Nucleoprotein (Lymphocytic choriomeningitis virus (strain Armstrong)) (P09992 whole entry, looked up): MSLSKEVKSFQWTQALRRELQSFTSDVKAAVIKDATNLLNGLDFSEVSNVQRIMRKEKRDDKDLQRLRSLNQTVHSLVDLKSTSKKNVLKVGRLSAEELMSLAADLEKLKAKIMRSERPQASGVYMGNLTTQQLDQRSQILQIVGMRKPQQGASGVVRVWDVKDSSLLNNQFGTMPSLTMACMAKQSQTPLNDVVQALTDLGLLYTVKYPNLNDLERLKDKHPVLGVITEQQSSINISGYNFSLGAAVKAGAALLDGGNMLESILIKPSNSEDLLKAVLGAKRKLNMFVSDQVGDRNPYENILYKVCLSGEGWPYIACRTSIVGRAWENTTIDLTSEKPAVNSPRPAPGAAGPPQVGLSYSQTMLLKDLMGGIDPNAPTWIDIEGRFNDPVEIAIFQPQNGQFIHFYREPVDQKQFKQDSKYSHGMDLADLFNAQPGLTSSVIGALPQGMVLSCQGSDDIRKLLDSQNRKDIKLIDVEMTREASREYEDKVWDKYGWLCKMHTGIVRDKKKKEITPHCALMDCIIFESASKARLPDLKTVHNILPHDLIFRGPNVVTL

COC(=O)c1cccnc1
inactive: all assays above

CC(C)NNC(=O)c1ccncc1
inactive: all assays above

Cc1oc(=O)oc1COC(=O)[C@@H]1N2C(=O)[C@@H](NC(=O)[C@H](N)c3ccccc3)[C@H]2SC1(C)C
inactive: all assays above

COc1c2occc2cc2ccc(=O)oc12
inactive: all assays above

Cc1nc([N+](=O)[O-])cn1-c1ccc([N+](=O)[O-])cc1
inactive: all assays above

Nc1ccc(S(=O)(=O)Nc2ccccn2)cc1
inactive: all assays above

CC(=O)OC[C@H]1O[C@@H](OC(C)=O)[C@H](OC(C)=O)[C@@H]1OC(C)=O
inactive: all assays above

CCN(CC)CC(=O)Oc1ccc(NC(C)=O)cc1
inactive: all assays above

Cc1c(C(=O)O)c(O)cc2c1C(=O)c1c(O)c([C@@H]3O[C@H](CO)[C@@H](O)[C@H](O)[C@H]3O)c(O)c(O)c1C2=O
inactive: all assays above

Cc1ccnc(NS(=O)(=O)c2ccc(N)cc2)n1
inactive: all assays above

C[C@@H]1C[C@H]2[C@@H]3C[C@H](F)C4=CC(=O)C=C[C@]4(C)[C@@]3(F)[C@@H](O)C[C@]2(C)[C@@]1(O)C(=O)CO
inactive: all assays above

O=C(Oc1ccccc1)c1ccccc1O
inactive: all assays above

COc1ccc(/C(C)=C/C(=O)O)c(OC)c1
inactive: all assays above

O=C1CC[C@H](C(=O)N2CCCCC2)N1
inactive: all assays above

Cc1ncc(CO)c(C=O)c1O
inactive: all assays above

Cc1cccc(C(=O)O)c1O
inactive: all assays above

CCN1CCC[C@H]1CNC(=O)c1c(OC)ccc(Br)c1OC
inactive: all assays above

CN=C(N)NC(=O)Nc1c(C)cccc1C
inactive: all assays above

Cc1ccc(S(=O)(=O)NC(=O)NC2CCCCCCC2)cc1
inactive: all assays above

NC(=O)CC[C@@H]1NC(=O)[C@H](Cc2ccccc2)NC(=O)[C@H](Cc2ccc(O)cc2)NC(=O)CCSSC[C@@H](C(=O)N2CCC[C@H]2C(=O)N[C@@H](CCCN=C(N)N)C(=O)NCC(N)=O)NC(=O)[C@H](CC(N)=O)NC1=O
inactive: all assays above

CC(=O)N(c1onc(C)c1C)S(=O)(=O)c1ccc(N)cc1
inactive: all assays above

CN[C@@H]1[C@@H](O)[C@@H](O[C@@H]2[C@H](O)[C@H](O[C@H]3OC(CN)=CC[C@H]3N)[C@@H](N)C[C@H]2N)OCC1(C)O (stereo not given in full)
inactive: all assays above

O=C(NCC(O)CO)c1c(I)c(C(=O)NCC(O)CO)c(I)c(N(CCO)C(=O)CO)c1I (stereo not given)
inactive: all assays above

CCCCCCCCCCCCCCCCCC(=O)O
inactive: all assays above

Cn1cc(S(C)=O)c(=O)c2ccc(F)cc21 (stereo not given)
inactive: all assays above

Cc1coc2ccccc2c1=O
inactive: all assays above

Cc1nnc(C(C)C)n1C1C[C@H]2CC[C@@H](C1)N2CC[C@H](NC(=O)C1CCC(F)(F)CC1)c1ccccc1 (stereo not given in full)
inactive: all assays above

O=C1OC2(c3ccccc31)c1cc(Br)c(O)c(Br)c1Oc1c2cc(Br)c(O)c1Br
inactive: all assays above

CC1CCc2c(N3CCC(O)CC3)c(F)cc3c(=O)c(C(=O)O)cn1c23 (stereo not given)
inactive: all assays above

CC[C@H]1OC(=O)[C@H](C)[C@@H](O[C@H]2C[C@@](C)(OC)[C@@H](O)[C@H](C)O2)[C@H](C)[C@@H](O[C@@H]2O[C@H](C)C[C@H](N(C)C)[C@@H]2O)[C@](C)(O)C[C@@H](C)CN(C)[C@H](C)[C@@H](O)[C@]1(C)O
inactive: all assays above

CC1(C)O[C@H]2CC(=O)OC[C@]23[C@H]2CC[C@@]4(C)[C@H](c5ccoc5)OC(=O)[C@H]5O[C@]54[C@]2(C)C(=O)C[C@@H]13
inactive: all assays above

CCOc1ncc(F)c(=O)[nH]1
inactive: all assays above

Cc1cc2c(cc1CC(=O)c1sccc1S(=O)(=O)Nc1onc(C)c1Cl)OCO2
inactive: all assays above

O=C(OCC1(COC(=O)c2cccnc2)CCCC(COC(=O)c2cccnc2)(COC(=O)c2cccnc2)C1O)c1cccnc1
inactive: all assays above

c1ccc2sc(SSc3nc4ccccc4s3)nc2c1
inactive: all assays above

Cc1ccsc1/C=C/C1=NCCCN1C
inactive: all assays above

Oc1ccccc1
inactive: all assays above

COC(=O)c1ccc(NC(C)=O)cc1OC
inactive: all assays above

CCCC(CCC)(C(=O)OCC)C(=O)OCC
inactive: all assays above

Nc1cc(=O)[nH]c(N)n1
inactive: all assays above

C[C@]12C=CC(=O)C=C1[C@@H](F)C[C@@H]1[C@@H]2[C@@H](O)C[C@@]2(C)[C@H]1CC[C@]2(O)C(=O)CO
inactive: all assays above

CCCCCCn1c(=O)c2c(ncn2C)n(C)c1=O
inactive: all assays above

CC(=O)CC/C=C(\C)CC/C=C(\C)CC/C=C(\C)CCC=C(C)C
inactive: all assays above

CC(C)(Sc1cc(C(C)(C)C)c(O)c(C(C)(C)C)c1)Sc1cc(C(C)(C)C)c(O)c(C(C)(C)C)c1
inactive: all assays above

O=c1[nH]c(=O)n([C@H]2C[C@H](O)[C@@H](CO)O2)cc1Br
inactive: all assays above

CCCCCCCCCCCCOCCO
inactive: all assays above

COc1ccc2cc([C@H](C)C(=O)O)ccc2c1
inactive: all assays above

CC[C@H](C)C(=O)O[C@H]1C[C@H](O)C=C2C=C[C@H](C)[C@H](CC[C@@H](O)C[C@@H](O)CC(=O)O)[C@H]21
inactive: all assays above

CNCCCC12CCC(c3ccccc31)c1ccccc12
inactive: all assays above

O=C(O)CCCC[C@@H]1SC[C@@H]2NC(=O)N[C@@H]21
inactive: all assays above

OCCOCCN1CCN(C2=Nc3ccccc3Sc3ccccc32)CC1
inactive: all assays above

Nc1ncnc2nc[nH]c12
inactive: all assays above

O=C(CS(=O)Cc1ccco1)NC/C=C\COc1cc(CN2CCCCC2)ccn1 (stereo not given)
inactive: all assays above

COc1nccnc1NS(=O)(=O)c1ccc(N)cc1
inactive: all assays above

Cn1c(=O)c2c(ncn2CCO)n(C)c1=O
inactive: all assays above

CC(=O)OCC(=O)[C@@]1(OC(C)=O)[C@@H](C)C[C@H]2[C@@H]3C[C@H](F)C4=CC(=O)C=C[C@]4(C)[C@@]3(F)[C@@H](O)C[C@@]21C
inactive: all assays above

NS(=O)(=O)c1ccc(NC(=O)CCC(=O)O)cc1
inactive: all assays above

O=C(O)/C=C(\CC(=O)O)C(=O)O
inactive: all assays above

COc1ccc(C(=O)N2CCN(CC(=O)N3CCOCC3)CC2)cc1
inactive: all assays above

Cc1ncc(CO)c(CN)c1O
inactive: all assays above
